From PubChem BioAssay (NCI)
Compounds without any hit were thinned out: in the full panel of roughly 83,000, 20% have a hit.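 48-hour exposure, single concentration, 96-well plates; percent growth endpoint where 0 means no net growth. Active: below 10.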 Unmarked numbers belong to inactive results. Active and inactive are the calls of the source.

How the values were obtained:
Experiment in all cases: NCI-60 one-dose screen, 48 h (100 = growth as untreated, 0 = no growth, -100 = all killed)
[1] = test system: NCI-H23 lung; settings: 10 µM unless noted
[2] = test system: NCI-H226 lung; settings: 10 µM unless noted
[3] = test system: NCI-H322M lung; settings: 10 µM unless noted
[4] = test system: HOP-62 NSCLC; settings: 10 µM unless noted
[5] = test system: NCI-H460 lung; settings: 10 µM unless noted
[6] = test system: HOP-92 NSCLC; settings: 10 µM unless noted
[7] = test system: NCI-H522 lung; settings: 10 µM unless noted
[8] = test system: A549/ATCC NSCLC; settings: 10 µM unless noted
[9] = test system: 786-0 renal; settings: 10 µM unless noted
[10] = test system: COLO 205 colon; settings: 10 µM unless noted
[11] = test system: DU-145 prostate; settings: 10 µM unless noted
[12] = test system: K-562 leukemia; settings: 10 µM unless noted
[13] = test system: MALME-3M melanoma; settings: 10 µM unless noted
[14] = test system: MDA-MB-231 breast; settings: 10 µM unless noted
[15] = test system: RXF 393 renal; settings: 10 µM unless noted
[16] = test system: SF-268 CNS; settings: 10 µM unless noted
[17] = test system: SF-295 CNS; settings: 10 µM unless noted
[18] = test system: SF-539 CNS; settings: 10 µM unless noted
[19] = test system: UACC-257 melanoma; settings: 10 µM
[20] = test system: M14 melanoma; settings: 10 µM unless noted

SMILES	growth [1]	growth [2]	growth [3]	growth [4]	growth [5]	growth [6]	growth [7]	growth [8]	growth [9]	growth [10]	growth [11]	growth [12]	growth [13]	growth [14]	growth [15]	growth [16]	growth [17]	growth [18]	growth [19]	growth [20]
COc1ccc(-c2nc3cc(Cl)c(Cl)cc3n2CC(=O)N=Nc2c(O)[nH]c3ccccc23)cc1	31.4%	-8.79% (active)	70.3%	45.3%	30.3%	24.1%	87.9%	27.8%	100%	55%	-11.4% (active)	28.7%	35.9%	54.2%	-21.8% (active)	64.4%	79.4%	13.7%	95.7%	50.5%
Oc1ccc(CSc2nnc(-c3ccc(Br)cc3)o2)c2cccnc12	38.3%	61.5%	35.7%	21.9%	10.8%	5.88% (active)	29.4%	29.8%	39.9%	100%	40.2%	15.2%	58.5%	51.4%	60.9%	31.3%	11.3%	28.4%	29.7%	31.5%
CC1CCc2c(sc3nc(SCC(=O)N/N=C/c4cccc(O)c4O)n(-c4ccccc4)c(=O)c23)C1 (stereo not given)	88%	87.4%	96.8%	71.2%	88.4%	45.4%	83.1%	86.2%	99.7%	110%	74.7%	77.6%	95.1%	84.6%	-2.02% (active)	105%	86.7%	94.7%	100%	84.4%
C/C(=C(/c1ccc(O)cc1)c1ccc(OCCN(C)C)cc1)c1ccc(Cl)cc1	56.8%	89.4%	48%	67.4%	15%	32.5%	57.8%	56.4%	50.2%	-88.7% (active)	65.2%	0.0711% (active)	-47.9% (active)	31.1%	30.3%	61.8%	80.9%	-18.4% (active)	-66.6% (active)	-70.7% (active)
Oc1ccccc1-c1nnc(SCc2ccc(O)c3ncccc23)n1-c1ccccc1	17.4%	9% (active)	21.9%	13.6%	3.98% (active)	-4.85% (active)	-6.01% (active)	9.34% (active)	20.1%	34.5%	22.9%	10.8%	0.0457% (active)	28.2%	-9.85% (active)	14.9%	1.17% (active)	7.96% (active)	1.58% (active)	-28.3% (active)
O=C1c2c(c3c4cccnc4[nH]c3c3ccc4ccccc4c23)C(=O)N1CCN1CCNCC1	81.6%	89.4%	88%	63.6%	32.6%	85.3%	81.8%	44%	52.7%	81.9%	74.8%	-35.5% (active)	92.3%	89.9%	75.5%	78.3%	84.2%	73.8%	106%	64.4%
COc1cc2oc(-c3cccc(NC(=O)c4cc(NC(=O)[C@H](C)NC(=O)OC(C)(C)C)ccc4C)c3)cc(=O)c2c(OC)c1OC	63.8%	80.6%	86.2%	84.5%	61.5%	-0.546% (active)	72.2%	80.5%	77.5%	67.7%	62.2%	47.4%	92.5%	65.1%	67.7%	79.4%	65.5%	79.4%	118%	97.9%
O=C(/C=C1\C=CN(CCCCCCF)c2ccccc21)n1ccc2ccccc21	89.5%	48.4%	96.6%	85.8%	110%	70.3%	86.4%	102%	111%	103%	109%	91.2%	91.6%	84.4%	121%	99.7%	94.6%	99.3%	103%	92%
C=CCn1c(SCC(=O)Nc2ccc(OC)cc2)nnc1-c1ccc(Cl)cc1	81.1%	88.8%	96.4%	101%	104%	68.8%	83.4%	103%	104%	107%	99.5%	89.6%	89.9%	85.3%	86.6%	90.6%	98.1%	94.8%	97.1%	96.3%
CCN(CC)CCN1C(=O)c2c(c3c4cc(Br)ccc4[nH]c3c3ccc4ccccc4c23)C1=O	-81.8% (active)	60.8%	-92.3% (active)	-66.9% (active)	-65.8% (active)	-65.1% (active)	-41.9% (active)	-80.1% (active)	-85.9% (active)	-3.78% (active)	-94.1% (active)	-64.8% (active)	-69.1% (active)	-65.3% (active)	-77.3% (active)	-42.2% (active)	-89% (active)	-96.9% (active)	103%	-63.9% (active)
O=C(CSc1ccc(-c2nc3ccccc3[nH]2)cn1)N1CCN(c2ccccc2F)CC1	67.3%	59.6%	101%	89.8%	88.5%	71.9%	52.4%	81.2%	95.4%	79.7%	90.7%	41.9%	90.8%	100%	90.7%	87.7%	61.4%	92.1%	56.2%	59.8%
COc1ccc(Cn2cc3c(c2-c2ccccc2)CCCc2cnoc2-3)cc1[N+](=O)[O-]	74.8%	66.6%	96.2%	68.6%	56.4%	62.7%	58.2%	66.7%	87.6%	46.8%	84.2%	17.8%	60.5%	75.2%	49.6%	78.5%	69.5%	70.5%	75.3%	51%
Cc1ccc(Cc2cnc(NC(=O)/C(C#N)=C/c3ccc(-c4ccc(Cl)cc4)o3)s2)cc1	91.3%	117%	84.9%	101%	83.8%	66.9%	96.9%	103%	99.9%	93.8%	84%	88.7%	98.8%	97.4%	61%	95.3%	102%	98.4%	100%	95.9%
CCN1C(=O)N(CC)C2SC(N/N=C/C=C/c3ccccc3OC)=NC21 (stereo not given)	30.4%	54.9%	44.8%	47.3%	2.9% (active)	39.1%	1.31% (active)	27.1%	23.8%	7.22% (active)	12.9%	18.3%	50.4%	26.5%	20.5%	50.9%	5.32% (active)	-10.6% (active)	73.5%	0.965% (active)
COc1cc2oc(-c3cccc(NC(=O)c4cc(NC(=O)[C@H](C)N)ccc4Cl)c3)cc(=O)c2c(OC)c1OC	91.5%	86%	104%	105%	99.8%	17.2%	94.9%	96.3%	91.7%	101%	95.2%	78.8%	111%	82.4%	84.8%	92.2%	92.3%	91.1%	129%	115%
